IL1B NFkB pot: enhances IL-1B driven NFkB nuclear translocation. activation, % at 2 µM. AID 819. HUVEC IL-1B NFkB p65 nuclear translocation imaging. 94,000 tested, 0.3% active;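 active means activation above 40%, about the mean plus 3 SD, also judged a hit on visual image review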;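 further: percent activation is computed from the nuclear over cytoplasmic p65 intensity ratio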
ERa SRC1 pot: ER-alpha (human) coactivator binding potentiation; TR-FRET ERalpha-LBD/SRC-Cy5 coactivator binding, 2 h; 100 = basal binding, no effect; 86,000 tested, 1.3% active; AID 639; coactivator binding (% of control), % at 25.6 µM; in the data active means activity above about 200%;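 further: binding measured in presence of low estradiol as agonist stimulus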
IL1B cytotox: HUVEC cytotoxicity counter-screen, IL-1B stimulated; HUVEC cell count loss, Hoechst imaging; cell count reduction, % at 2 µM; 94,000 tested, 0.41% active; AID 845;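 active means cell count reduction more than 3 SD above the screen-wide mean, cut at about 70% in these data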
IL1B NFkB inh: blocks IL-1B driven NFkB nuclear translocation in HUVEC cells; inhibition, % at 2 µM; AID 796; 94,000 tested, 0.43% active; HUVEC IL-1B NFkB p65 nuclear translocation imaging;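 active means inhibition above about 30% together with a positive call from visual inspection of the well image, limit read from the data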;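 further: nuclear over cytoplasmic p65 intensity ratio measured by imaging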
ERb coact inh: blocks coactivator binding to human estrogen receptor beta; AID 633; Q92731; TR-FRET ER-beta LBD / SRC1-Cy5 peptide binding; receptor agonist-loaded with 1 µM estradiol; inhibition, % at 25.6 µM; 86,000 tested, 1.3% active;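 active means compounds whose percent inhibition of the receptor-coactivator binding signal exceeds about 50% in the single-dose screen, limit read from the data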
Target sequence (Q92731 whole entry, looked up, the tested form may be a part): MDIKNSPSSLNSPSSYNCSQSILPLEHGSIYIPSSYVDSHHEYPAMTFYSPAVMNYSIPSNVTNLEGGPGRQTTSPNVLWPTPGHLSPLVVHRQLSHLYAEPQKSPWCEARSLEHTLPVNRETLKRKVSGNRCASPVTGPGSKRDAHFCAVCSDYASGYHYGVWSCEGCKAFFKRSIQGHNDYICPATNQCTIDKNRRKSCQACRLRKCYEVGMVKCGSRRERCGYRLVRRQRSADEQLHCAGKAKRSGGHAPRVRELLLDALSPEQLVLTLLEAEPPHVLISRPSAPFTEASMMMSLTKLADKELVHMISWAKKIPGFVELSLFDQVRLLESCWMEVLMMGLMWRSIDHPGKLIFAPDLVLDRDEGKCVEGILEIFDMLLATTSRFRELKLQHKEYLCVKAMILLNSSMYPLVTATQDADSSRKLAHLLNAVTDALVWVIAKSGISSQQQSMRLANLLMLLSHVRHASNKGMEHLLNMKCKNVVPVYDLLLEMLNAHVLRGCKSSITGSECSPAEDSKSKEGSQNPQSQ
ERa SRC1 inh: ER-alpha (human) coactivator binding inhibition. AID 629. P03372. TR-FRET ER-alpha LBD / SRC-1 peptide, estradiol-bound. inhibition, % at 25.6 µM. 86,000 tested, 1.7% active; in the data active means inhibition above about 50%
Hits are given with their value; [ ] = dose if it differs, or a comment. The list is not random: actives were taken first. Their share in the collection is about 3.6%.

Cc1ccc(S(=O)(=O)N2CCCCC2)cc1C(=O)Nc1ncn[nH]1 was read as ERa SRC1 pot inactive, ERb coact inh 59 and ERa SRC1 inh 55.
Nc1c(C(=O)c2cccs2)oc2ccccc12 was read as IL1B NFkB pot inactive, ERa SRC1 pot 259[fluorescence artefact?], IL1B cytotox inactive, IL1B NFkB inh inactive, ERb coact inh inactive and ERa SRC1 inh inactive.
For Cc1oc(C(=O)Nc2ccc(O)cc2)cc1COc1ccccc1 the results were IL1B NFkB pot inactive, ERa SRC1 pot inactive, IL1B cytotox inactive, IL1B NFkB inh inactive, ERb coact inh 52[fluorescence artefact?] and ERa SRC1 inh inactive.
Screening COc1ccc(-c2ccc(-c3noc(-c4ccccc4F)n3)c(OC)n2)cc1 returned IL1B NFkB pot inactive, ERa SRC1 pot 241[fluorescence artefact?], IL1B cytotox inactive, IL1B NFkB inh inactive, ERb coact inh inactive and ERa SRC1 inh inactive.
For O=C(Nc1ccc2c(c1)OCO2)C1Cc2ccccc2CN1S(=O)(=O)c1cccs1 (stereo unspecified) the results were IL1B NFkB pot inactive, ERa SRC1 pot inactive, IL1B cytotox inactive, IL1B NFkB inh inactive, ERb coact inh inactive and ERa SRC1 inh 79[fluorescence artefact?].
`Cc1nn(C)c(C)c1NC(=O)CSc1nc(C2CC2)nc2c1cnn2-c1ccccc1` gave IL1B NFkB pot inactive, ERa SRC1 pot inactive, IL1B cytotox inactive, IL1B NFkB inh inactive, ERb coact inh inactive and ERa SRC1 inh inactive.
CN(C)CCCC1(c2ccc(F)cc2)OCc2cc(C#N)ccc21 (stereo unspecified) was read as ERa SRC1 pot inactive, ERb coact inh inactive and ERa SRC1 inh inactive.
C=CCOc1c(Cl)cc(C2NC(=O)NC(C)=C2C(=O)OC)cc1Cl (stereo unspecified) was read as IL1B NFkB pot inactive, ERa SRC1 pot inactive, IL1B cytotox inactive, IL1B NFkB inh inactive, ERb coact inh inactive and ERa SRC1 inh inactive.
`COC(=O)CCS(=O)(=O)c1nc(-c2ccccc2)cc(C(F)(F)F)n1` gave IL1B NFkB pot inactive, ERa SRC1 pot inactive, IL1B cytotox inactive, IL1B NFkB inh 37, ERb coact inh inactive and ERa SRC1 inh inactive.
COC(=O)Cc1cc(=O)[nH]c(/N=C(\N)Nc2ccccc2C)n1 was read as IL1B NFkB pot inactive, ERa SRC1 pot inactive, IL1B cytotox inactive, IL1B NFkB inh inactive, ERb coact inh inactive and ERa SRC1 inh inactive.
CON1C(=O)C(=O)N(OC)C2CCCCC21 (stereo unspecified) was read as IL1B NFkB pot inactive, IL1B cytotox inactive and IL1B NFkB inh inactive.
COc1ccc(OC)c(NC(=O)C2CCCN(S(=O)(=O)c3cccc4cccnc34)C2)c1 (stereo unspecified) was read as IL1B NFkB pot inactive, ERa SRC1 pot inactive, IL1B cytotox inactive, IL1B NFkB inh inactive, ERb coact inh inactive and ERa SRC1 inh inactive.
Screening CCOC(=O)c1cc2c(N)c(C(=O)c3cc(C#N)c(SC)nc3C)sc2nc1C returned IL1B NFkB pot inactive, ERa SRC1 pot inactive, IL1B cytotox inactive, IL1B NFkB inh inactive, ERb coact inh inactive and ERa SRC1 inh 69[fluorescence artefact?].
For COc1cccc(C(=O)NCC(=O)n2nc(C)cc2C)c1 the results were IL1B NFkB pot inactive, ERa SRC1 pot inactive, IL1B cytotox inactive, IL1B NFkB inh inactive, ERb coact inh inactive and ERa SRC1 inh inactive.
`CCCCCC(=O)N/N=C/c1ccc([N+](=O)[O-])o1` gave IL1B NFkB pot inactive, IL1B cytotox 93.4 and IL1B NFkB inh inactive.
Screening CCCc1nnc(NC(=O)c2c(O)c3cccc4c3n(c2=O)CCC4)s1 returned ERa SRC1 pot inactive, ERb coact inh 56[fluorescence artefact?] and ERa SRC1 inh inactive.
Screening CCCN(CCO)Cc1ccc2ccccc2c1 returned IL1B NFkB pot inactive, ERa SRC1 pot inactive, IL1B cytotox inactive, IL1B NFkB inh inactive, ERb coact inh inactive and ERa SRC1 inh inactive.
For Cc1ccc(OCc2cc(C(=O)Nc3ccccc3)oc2C)cc1 the results were IL1B NFkB pot inactive, ERa SRC1 pot inactive, IL1B cytotox inactive, IL1B NFkB inh inactive, ERb coact inh inactive and ERa SRC1 inh inactive.
COc1ccc2c(c1)CC/C(=C\c1ccc(OC)c(Cn3nc(C)cc3C)c1)C2=O was read as IL1B NFkB pot inactive, ERa SRC1 pot inactive, IL1B cytotox inactive, IL1B NFkB inh inactive, ERb coact inh inactive and ERa SRC1 inh 51.7.
`CCCCCCNC(=O)c1cc(-c2ccco2)nc2ccccc12` gave IL1B NFkB pot inactive, ERa SRC1 pot inactive, IL1B cytotox inactive, IL1B NFkB inh inactive, ERb coact inh 74.8 and ERa SRC1 inh 85.5[fluorescence artefact?].

Bioassay records deposited in PubChem by several laboratories.
